Measurements as given in PubChem BioAssay (NCI).
The panel holds about 79,000 compounds, 15% with a hit somewhere; the sample as a whole holds those more often. A number with no mark means an inactive call. Active and inactive are the calls of the source. No stated cut-off is given here; in the data, active means growth inhibition above about 70%; inactive means the rest.

Experiments:
[1] = NCI Yeast Anticancer Drug Screen. Data for the rad50 strain (AID 155);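 further: 0% = growth of vehicle-only cultures of the same strain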; conditions: S. cerevisiae rad50 strain growth inhibition, stronger effect = higher value
Outline: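 Cells are treated with compound, grown, and their growth is then scored against vehicle-only cultures of the same repair-deficient yeast strain.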

[2] = NCI Yeast Anticancer Drug Screen. Data for the mec2-1 strain (AID 157); conditions: S. cerevisiae mec2-1 strain, stronger effect = higher value
Outline: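 Each compound was tested on mec2-1 yeast, a strain altered in DNA damage repair or cell cycle control. Growth inhibition is reported relative to vehicle.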

[3] = NCI Yeast Anticancer Drug Screen. Data for the sgs1 mgt1 strain (AID 161);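 further: 0% = growth of cultures given vehicle only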; conditions: S. cerevisiae sgs1 mgt1 strain, stronger effect = higher value
Outline: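 Genetically altered yeast, compound exposure, growth inhibition relative to vehicle.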

[4] = NCI Yeast Anticancer Drug Screen. Data for the cln2 rad14 strain (AID 165);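 further: 0% = growth equal to vehicle treated cultures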; conditions: S. cerevisiae cln2 rad14 strain, stronger effect = higher value
Outline: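 Test compounds were added to cln2 rad14 yeast cultures; inhibition of growth was then determined by comparison with vehicle treatment.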

[5] = NCI Yeast Anticancer Drug Screen. Data for the bub3 strain (AID 167); conditions: S. cerevisiae bub3 mutant strain, stronger effect = higher value
Outline: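 Part of a panel of yeast mutants defective in DNA damage repair or cell cycle regulation. Each strain is grown with compound, and inhibition is calculated relative to solvent-treated cultures.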

[6] = NCI Yeast Anticancer Drug Screen. Data for the mlh1 rad18 strain (AID 175); conditions: S. cerevisiae mlh1 rad18 strain growth inhibition, stronger effect = higher value
Outline: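 Inhibition values reflect reduced growth of mutant yeast versus vehicle-treated controls following compound exposure; the mutations affect DNA damage repair.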

[7] = at 5.0 µM (retest, dose inferred, filed as 0.5)
[8] = at 50.0 µM (retest, dose inferred, filed as 5.0)

Compound | growth inhibition [1, 7] | growth inhibition [1, 8] | growth inhibition ([1]; at 50.0 µM) | growth inhibition [2, 7] [%] | growth inhibition [2, 8] | growth inhibition ([2]; at 50.0 µM) | growth inhibition [3, 7] | growth inhibition [3, 8] | growth inhibition ([3]; at 50.0 µM) | growth inhibition [4, 7] [%] | growth inhibition [4, 8] | growth inhibition ([4]; at 50.0 µM) | growth inhibition [5, 7] | growth inhibition [5, 8] | growth inhibition ([5]; at 50.0 µM) | growth inhibition [6, 7] [%] | growth inhibition [6, 8] | growth inhibition ([6]; at 50.0 µM)
O=C1N(Cc2ccccc2)CC1(c1ccccc1)C1CCCCC1O (stereo not given) | -1% | 96% (active) | -18.1% | -5 | 49% | 7.8% | -3% | 82% (active) | 35.5% | -8 | 84% (active) | 6.9% | -2% | 93% (active) | 65.6% | -2 | 93% (active) | 4.1%
Fc1ccc(OCCC(Cn2ccnc2)c2ccc(Cl)cc2Cl)cc1 (stereo not given) | 82% (active) | 99% (active) | 98.7% (active) | 56 | 91% (active) | 99.8% (active) | 71% (active) | 96% (active) | 95.2% (active) | 61 | 92% (active) | 94.7% (active) | 83% (active) | 94% (active) | 99.2% (active) | 55 | 99% (active) | 95.1% (active)
CCCc1nc2ccccc2c(=O)n1/N=C/c1ccccc1O | 4% | -5% | 44.2% | -1 | -1% | 47.9% | 4% | -1% | 72.4% (active) | -4 | -2% | 53.8% | -2% | -2% | 82.5% (active) | -2 | 2% | 71% (active)
O=P1(Cc2ccccc2)c2ccccc2-c2ccccc21 | -21% | 99% (active) | 85.6% (active) | -17 | 99% (active) | 91.1% (active) | -24% | 97% (active) | 88.9% (active) | -18 | 96% (active) | 89.4% (active) | -33% | 99% (active) | 88.7% (active) | 4 | 99% (active) | 84.3% (active)
CCOCCNCc1ccc(Cl)c(Cl)c1 | -145% | -89% | 4.05% | -47 | -51% | 0.1% | -60% | -90% | 2.7% | -51 | -53% | 21.1% | -67% | -50% | -5.85% | -144 | -85% | -7.9%
CCCCCCCCCCCCCCCBr | -27% | 4% | 10.7% | -9 | 12% | 49.6% | -10% | 6% | -9.7% | -5 | -5% | 85.5% (active) | 2% | -2% | 80.7% (active) | 5 | 18% | 92.8% (active)
CCOc1c(N=Nc2ccccc2Cl)c(C)nn1C(=S)S | -9% | 36% | 89.3% (active) | -15 | 9% | 80.7% (active) | 8% | 4% | 77.3% (active) | -42 | -6% | 92.2% (active) | -20% | 17% | 74% (active) | -23 | 40% | 96% (active)
CCCCCCCCCCCCCCCc1nc(SCC(=O)O)n[nH]1 | 2% | 58% | 54.8% | 0 | 52% | 55.9% | 18% | 54% | 74.2% (active) | 3 | 40% | 80.5% (active) | -1% | 67% | 37.1% | 9 | 71% (active) | 89.5% (active)
O=c1ccnc(Nc2ccc[nH]c2=S)[nH]1 | -2% | -11% | 3.2% | 0 | -7% | -3.3% | -1% | -7% | 46.2% | -3 | -23% | 1.4% | 4% | 1% | 8.85% | -3 | -16% | 1.85%
Cc1cc(=O)n(C)c2c(C)cccc12 | -163% | -139% | 12.9% | -47 | -47% | 15.9% | -60% | -57% | 12.4% | -56 | -50% | 46.3% | -73% | -72% | -2.85% | -145 | -107% | 10.2%
Nc1ccc2c(c1)CN1C(=O)c3ccccc3C1=N2 | 24% | 54% | 67.3% | 8 | 22% | 34.6% | -3% | 12% | 5.55% | 23 | 18% | 36.6% | 3% | 19% | 22.4% | 11 | 19% | 46%
Nc1ccc2c(c1)CCc1ccccc1-2 | 1% | 40% | 83.3% (active) | -27 | 10% | 43.6% | 2% | 52% | 89.8% (active) | -5 | 8% | 50.4% | -7% | 65% | 81.5% (active) | 2 | 45% | 86.5% (active)
COc1ccc(-c2nc(N)n(C)c2SSc2c(-c3ccc(OC)cc3)nc(N)n2C)cc1 | 2% | 26% | 23.6% | -4 | 26% | 5.2% | 28% | 27% | 2.5% | 6 | 30% | 6.95% | 41% | 50% | 3.6% | -2 | 28% | -15.6%
CC(C)Cc1cc(O)cc2ccccc12 | 4% | 98% (active) | 98.9% (active) | 5 | 99% (active) | 99.2% (active) | 3% | 98% (active) | 98.5% (active) | 2 | 97% (active) | 98.4% (active) | 5% | 99% (active) | 98.5% (active) | 0 | 98% (active) | 98.8% (active)
CC1(C)NNC(=S)NN1 | 2% | 12% | 5.95% | -3 | 8% | 15.4% | 4% | 14% | 21.3% | 12 | 7% | 9.75% | 23% | 5% | 2.4% | 20 | 8% | 41.8%
COc1ccc(OC)c(/C=C/c2ccnc3ccccc23)c1 | -3% | 98% (active) | 96.3% (active) | -1 | 97% (active) | 95.3% (active) | -2% | 98% (active) | 97.2% (active) | -4 | 97% (active) | 94.3% (active) | -1% | 97% (active) | 95% (active) | -2 | 97% (active) | 95.6% (active)
CC1=Nc2ccccc2C1C(Cc1ccccc1N)c1c(C)[nH]c2ccccc12 (stereo not given) | 15% | 97% (active) | 95.6% (active) | 16 | 95% (active) | 95.4% (active) | 11% | 90% (active) | 88.8% (active) | 15 | 98% (active) | 94.5% (active) | 7% | 95% (active) | 89.6% (active) | 11 | 96% (active) | 97% (active)
CCC(=O)N(CCC(C)C)c1ccccc1 | 3% | 7% | 11.8% | -2 | 2% | -2.15% | 0% | 1% | -8.65% | 3 | 4% | 41.1% | 3% | -11% | -18.6% | 3 | 2% | -11.9%
COc1cc2c(cc1O)C1C(O)C(O)C=C3CCN(C2)C31 (stereo not given) | 4% | 97% (active) | 85.5% (active) | 4 | 97% (active) | 84.8% (active) | 5% | 96% (active) | 82.5% (active) | 14 | 96% (active) | 84% (active) | 2% | 95% (active) | 85.5% (active) | 3 | 97% (active) | 86.9% (active)
CCCCCCCCCCCC(O)=C1C(=O)CC(O)CC1=O (stereo not given) | 33% | 88% (active) | 88.3% (active) | 25 | 97% (active) | 91.6% (active) | 48% | 98% (active) | 91% (active) | 40 | 91% (active) | 90.3% (active) | 42% | 97% (active) | 89.7% (active) | 46 | 96% (active) | 82.8% (active)
